High-throughput results as filed in PubChem BioAssay.
Most compounds without a hit are left out; they make up all but 2.8% or so of the library.
EWS-Fli inh – blocks EWS/Fli oncoprotein-driven transcription; 0.67% of 350,000 active; inhibition, % at 12.6 µM; A673 NR0B1-luciferase reporter, viability-normalised;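 active = mean inhibition of at least 50% after viability correction, with every replicate also passing that limit; inconclusive = mean reaches 50% but only one of two replicates passes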;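 also: firefly luciferase signal divided by Alamar Blue viability fluorescence both relative to DMSO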
TROY NFkB inh – TROY signaling inhibition. inhibition, % at 10 µM. AID 1347056. 0.98% of 360,000 active. Q293 LMP1-TROYcd NF-kB luciferase reporter, 4 h;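 active = compounds whose plate-normalised and pattern-corrected inhibition of the luciferase reporter signal at the single screening dose is 50% or more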
TWEAK-Fn14 inh – TWEAK-Fn14 signaling inhibition | TWEAK-stimulated Fn14 reporter cells, luciferase luminescence, 8 h | AID 1159606 | 2% of 360,000 active | inhibition, % at 10 µM; in the data active = inhibition above about 50%
LGR2 inh – blocks bursicon-induced cAMP signaling via Drosophila LGR2; HEK293 LGR2, CRE-luciferase, bursicon-stimulated, 4 h; inhibition, % at 9.99 µM; 0.35% of 380,000 active; AID 720647;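 active = drop in luminescence signal, shown as inhibition above about 50% in the replicate tests, limit read from the data, passing the limit was not always enough; inconclusive = probably only some replicates passing the limit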;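 also: agonist challenge used bursicon conditioned medium at about half maximal strength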
PAX8 reporter – lowers PAX8-driven luciferase in RMG-I cells. inhibition, % at 12.6 µM. 1.2% of 360,000 active. AID 652154. RMG-I TPO-luciferase reporter, SteadyGlo, 24 h;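 active = mean replicate inhibition at least 60% with every replicate also reaching 60%; inconclusive = only one of the two criteria is met; inactive = mean below 60% and not all replicates reaching 60%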;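 also: luciferase light reporting Pax8 driven TPO promoter activity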
Each line names hits and unclear results; the compound was inactive in the other large screens; ! = not active in a repeat.

CCN(c1cccc(C)c1)S(=O)(=O)c1ccc(-c2cc(C)no2)s1	EWS-Fli inh 55.3
O=C1ON=C(c2ccccc2)/C1=C/c1ccc(-c2ccccc2[N+](=O)[O-])o1	TWEAK-Fn14 inh 95 (no result: EWS-Fli inh)
NS(=O)(=O)c1cccc(NC(=O)CC23CC4CC(C2)CC(CC(=O)Nc2cccc(S(N)(=O)=O)c2)(C4)C3)c1	none
C[C@@H]1CCCCO[C@@H](CN(C)CC2CCCCC2)[C@H](C)CN([C@H](C)CO)C(=O)c2cc(NS(=O)(=O)c3ccc(Cl)cc3)ccc2O1	PAX8 reporter 92 (no result: TROY NFkB inh, TWEAK-Fn14 inh)
Cc1ccc(-c2ccc3c(c2)O[C@@H](CN(C)Cc2ccccn2)[C@H](C)CN([C@H](C)CO)S3(=O)=O)cc1	EWS-Fli inh 65 (no result: TROY NFkB inh, TWEAK-Fn14 inh, PAX8 reporter)
Cc1ccc2[nH]c3c(=O)n(CCc4cnc[nH]4)cnc3c2c1	TROY NFkB inh 53 (no result: EWS-Fli inh, LGR2 inh, PAX8 reporter)
Oc1c(C(c2ccccn2)N2CCCCC2)cc(Cl)c2cccnc12 (configuration not stated)	PAX8 reporter 77
CCc1nc(N2[C@H](C#N)[C@@H](c3ccccc3-c3ccc(F)cc3)[C@H]2CO)sc1C	none (no result: TROY NFkB inh, TWEAK-Fn14 inh, PAX8 reporter)
O=C(Nc1cccc(O)c1)c1cc(-c2ccc3c(c2)OCO3)on1	TROY NFkB inh 64, TWEAK-Fn14 inh 95, LGR2 inh inconclusive
O=C(O)/C=C/C(=O)Nc1ccc(Oc2ccccc2)cc1	none
Cc1ccc(C)c(NC(=O)CCC(=O)N/N=C/c2ccc[nH]2)c1	none (no result: EWS-Fli inh, PAX8 reporter)
Cc1ccc(NC(=O)c2cc(S(=O)(=O)N3CCOCC3)ccc2F)c(C)c1	TWEAK-Fn14 inh 79.7 (no result: EWS-Fli inh, LGR2 inh, PAX8 reporter)
O=C(c1cc2nc(-c3ccco3)cc(C(F)(F)F)n2n1)N1CCN(c2ccccn2)CC1	TWEAK-Fn14 inh 51 (no result: EWS-Fli inh, LGR2 inh, PAX8 reporter)
COc1ccccc1NC(=O)N[C@@H]1C=C[C@@H](CC(=O)N2CCC(Cc3ccccc3)CC2)O[C@H]1CO	none (no result: TROY NFkB inh, TWEAK-Fn14 inh)
COc1cc(/C=C2/SC(=O)NC2=O)ccc1Oc1ccc([N+](=O)[O-])cc1[N+](=O)[O-]	TROY NFkB inh 53.7, TWEAK-Fn14 inh 55.6
C[C@H](CO)N1C[C@H](C)[C@H](CN(C)Cc2ccccn2)Oc2ncc(-c3cccc(F)c3)cc2C1=O	none (no result: TROY NFkB inh, TWEAK-Fn14 inh)
C[C@H](CO)N1C[C@H](C)[C@@H](CN(C)C)Oc2ccc(N(C)C)cc2CC1=O	none (no result: TROY NFkB inh, TWEAK-Fn14 inh)
CC(O)c1cccc(NC(=O)CC(c2ccccc2)c2ccccc2)c1 (configuration not stated)	TWEAK-Fn14 inh 86
COc1ccc2nc(Sc3c([N+](=O)[O-])nc(C)n3Cc3ccccc3)[nH]c2c1	none (no result: EWS-Fli inh, TROY NFkB inh, TWEAK-Fn14 inh, LGR2 inh)
CNC[C@H]1OCCCC[C@H](C)Oc2ccc(NC(=O)c3ccncc3)cc2C(=O)N([C@H](C)CO)C[C@@H]1C	none (no result: TROY NFkB inh, TWEAK-Fn14 inh)
O=C(c1cc(-c2ccccc2Cl)on1)N1CCCC1	TWEAK-Fn14 inh 70, LGR2 inh inconclusive
N#Cc1ccc2nc(-c3ccc(CN4CCC(c5nc6ccccc6[nH]5)CC4)cc3)c(-c3ccccc3)nc2c1	PAX8 reporter 78 (no result: TROY NFkB inh, TWEAK-Fn14 inh)
CC(=O)Nc1nc2c(s1)CCc1ccccc1-2	TWEAK-Fn14 inh 57.2 (no result: EWS-Fli inh)
Cc1ccc(-c2ccc(=O)n(CCC(=O)N3CCN(c4ccccc4)CC3)n2)cc1	PAX8 reporter 63
CN(C)CC(=O)N[C@H]1CC[C@@H](CCNC(=O)C2CC2)O[C@@H]1CO	none (no result: TROY NFkB inh, TWEAK-Fn14 inh, PAX8 reporter)
Cc1nc(N2CCN(C)CC2)c2sc(=S)n(-c3ccccc3)c2n1	none
COc1ccc(CN2C[C@H](C)[C@H](OC)CN(C)C(=O)c3cc(NC(=O)c4nc5ccccc5s4)ccc3OC[C@@H]2C)cc1	none (no result: TROY NFkB inh, TWEAK-Fn14 inh)
C/C=C/c1cnc2c(c1)C(=O)N([C@@H](C)CO)C[C@@H](C)[C@H](CN(C)S(=O)(=O)c1ccc(F)cc1)O2	none (no result: TROY NFkB inh, TWEAK-Fn14 inh, PAX8 reporter)
O=C1CN(Cc2ccc(F)cc2)C[C@@H]2[C@@H](c3ccc(Br)cc3)[C@@H](CO)N12	PAX8 reporter 73 (no result: TROY NFkB inh, TWEAK-Fn14 inh)
Cc1cc(C(=O)COc2cccnc2[N+](=O)[O-])c(C)n1-c1ccccc1	TWEAK-Fn14 inh 90
C[C@@H](O)C#Cc1ccc([C@@H]2[C@@H](CO)N3CCCCN(S(=O)(=O)c4ccccc4)C[C@@H]23)cc1	none (no result: TROY NFkB inh, TWEAK-Fn14 inh)
CC(C)C[C@H]1CNC(=S)N1C[C@H]1CCCN1C[C@H](Cc1ccc(O)cc1)N1C[C@H](Cc2ccc(O)cc2)N(CC2CCCCCC2)C1=S	TWEAK-Fn14 inh 59.8, PAX8 reporter 73.0
O=C1NC[C@H](c2ccccc2)OC(=O)[C@H](Cc2ccc(F)cc2)C/C=C\C[C@H]1CC(=O)N(CCO)Cc1ccccc1	LGR2 inh 58.4, PAX8 reporter 82.6
CCCN(C)C[C@@H]1OCCCC[C@@H](C)Oc2ccc(NS(=O)(=O)c3ccccc3)cc2C(=O)N([C@@H](C)CO)C[C@@H]1C	none (no result: TROY NFkB inh, TWEAK-Fn14 inh)
COc1ccccc1-c1cn(CC[C@H]2CC[C@@H](NC(=O)C3CCCC3)[C@H](CO)O2)nn1	none (no result: TROY NFkB inh, TWEAK-Fn14 inh, PAX8 reporter)
O=C1C(=Cc2ccc(Cl)cc2)CCc2ccccc21	TROY NFkB inh 54, TWEAK-Fn14 inh 70
CCCNC(=O)N[C@@H]1C=C[C@H](CC(=O)N2CCN(C)CC2)O[C@@H]1CO	none (no result: TROY NFkB inh, TWEAK-Fn14 inh)
O=C(CN1C(=O)c2ccccc2S1(=O)=O)c1ccc2c(c1)OCCO2	EWS-Fli inh 86, TROY NFkB inh 83, TWEAK-Fn14 inh 104, LGR2 inh 103, PAX8 reporter 105
COc1ccc(CN(C)C[C@@H]2OCCCC[C@@H](C)Oc3ccc(NC(=O)Nc4ccc(C(F)(F)F)cc4)cc3C(=O)N([C@@H](C)CO)C[C@@H]2C)cc1	EWS-Fli inh 70, PAX8 reporter 86 (no result: TROY NFkB inh, TWEAK-Fn14 inh, LGR2 inh)
O=[N+]([O-])c1ccc(NS(=O)(=O)c2ccc(Cl)c(Cl)c2)cc1	TROY NFkB inh 55
CC(=O)Nc1ccc(/C=C/C(=O)c2ccc3c(c2)OCCO3)cc1	none
C[C@@H]1CN([C@H](C)CO)C(=O)c2cc(NS(=O)(=O)c3ccc(Cl)cc3)ccc2O[C@@H](C)CCCCO[C@@H]1CN(C)Cc1ccc(Cl)c(Cl)c1	PAX8 reporter 97.7 (no result: TROY NFkB inh, TWEAK-Fn14 inh)
C=C1C(=O)O[C@@H]2[C@H]1CC[C@H](C)[C@]1(O)CCC(=O)[C@@]21C	PAX8 reporter 89
O=C(O)c1cccc(N2C(=O)/C(=C/c3ccc([N+](=O)[O-])cc3)C=C2c2ccccc2)c1	TWEAK-Fn14 inh 52, LGR2 inh inconclusive
CCCCCCCCC[n+]1cccc2c3ccccc3ccc21	none (no result: EWS-Fli inh, LGR2 inh, PAX8 reporter)
CC(NC(=O)CN(c1cccc(C(F)(F)F)c1)S(=O)(=O)c1ccc(Cl)c([N+](=O)[O-])c1)c1ccccc1 (configuration not stated)	EWS-Fli inh 59.8, PAX8 reporter 61.3
O=C(CN1C(=O)c2ccccc2S1(=O)=O)N1CCN(c2ccccc2F)CC1	none (no result: EWS-Fli inh, LGR2 inh, PAX8 reporter)
CCC(=O)Nc1ccc2c(c1)C(=O)N(C)C[C@@H](OC)[C@H](C)CN(Cc1ccccc1)[C@@H](C)CO2	none (no result: TROY NFkB inh, TWEAK-Fn14 inh, PAX8 reporter)
C[C@H](CO)N1C[C@H](C)[C@H](CN(C)S(=O)(=O)c2ccccc2)Oc2ccc(NC(=O)Nc3ccccc3)cc2CC1=O	none (no result: TROY NFkB inh, TWEAK-Fn14 inh)
COc1cc(C(=O)Nc2cccc(C)n2)ccc1OCC(=O)N1CCOCC1	none
CCCCCCCCCCCCCCCC[n+]1ccccc1	EWS-Fli inh 59.9, TROY NFkB inh 51.7!, TWEAK-Fn14 inh 77.4!, LGR2 inh 61.2!, PAX8 reporter 94.6
O=C1NC[C@@H](c2ccccc2)OC(=O)[C@@H](Cc2ccc(F)cc2)CC/C=C/C[C@H]1CC(=O)N(CCO)Cc1ccccc1	none
